# Assay outcomes as filed in PubChem BioAssay.
# PI4K2A block = PI4K2A (human) kinase inhibition | 0.13% of 420,000 active | purified PI4K2A, ADP-Glo luminescence, 1 h; active compounds read low | AID 1346378 | activity change, negative = inhibition, % at 76.9 µM | Q9BTU6; in the data active means activity change below about -50%; inconclusive means mostly about -30% to -49%;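 further: -100% = wells without enzyme as full effect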
#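 PI4K2A activity was measured by ADP-Glo luminescence: enzyme (4 ug/mL stock) and phosphatidylinositol (1.2 mM stock) in Tris pH 7.5/MgCl2/EGTA/Triton X-100 buffer were reacted with ATP (300 microM stock) for one hour at ambient temperature.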
# GLS inh = blocks human kidney-isoform glutaminase activity. GLS enzymatic activity, qHTS titration. AID 624170. 0.21% of 410,000 active. O94925. Potency, µM (doses to about 45.5 µM), inactives show top-dose activity change, negative = inhibition, hits mostly inhibitors; further: potency means the concentration at half of the fitted maximal effect; on the % scale 0 is the no-effect control and ±100 the full control effect
#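 Two-point fluorescence kinetic (t0, 30 min RT) for hKGA; glutamate detected via glutamate oxidase–HRP–Amplex Red. Substrate: 1 mM L-glutamine solution; buffer 45 mM KH2PO4, pH 8.2.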
# PLK1 PBD block = blocks phosphopeptide binding to human PLK1 polo-box domain; AID 720504; 2.8% of 360,000 active; Potency, µM, for the others: max response, negative = inhibition, hits mostly inhibitors; P53350; Plk1 PBD binding of FITC phosphopeptide, fluorescence polarization; further: potency means the concentration at half of the fitted maximal effect; series mostly up to about 57 µM; on the % scale 0 is the no-effect control and ±100 the full control effect; nearly all actives have a fitted effect of over 65% in size
# VDR inhibitor = vitamin D3 receptor (human) inhibition. P11473. VDR-SRC2-3 peptide fluorescence polarization, 2 h. Potency, µM, without a hit: max response, negative = inhibition, most hits filed as inhibitors. 0.93% of 400,000 active. AID 504847; further: potency means the concentration at half of the fitted maximal effect; on the % scale 0 is the no-effect control and ±100 the full control effect
#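 VDR–SRC2-3 interaction, FP format. Cmpds 23 nl via pintool, brief spin, 2 h ambient incubation.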
# KAT2A inh = GCN5L2 (KAT2A) acetyltransferase inhibition | Q92830 | GCN5L2 HAT assay, ThioGlo1 CoA-SH fluorescence | Potency, µM (doses to about 58.9 µM), without a hit: at the highest dose activity change, negative = inhibition, most hits filed as inhibitors | 0.21% of 390,000 active | AID 504327; further: potency means the concentration at half of the fitted maximal effect; on the % scale 0 is the no-effect control and ±100 the full control effect
# Target sequence (Q92830 whole entry, looked up): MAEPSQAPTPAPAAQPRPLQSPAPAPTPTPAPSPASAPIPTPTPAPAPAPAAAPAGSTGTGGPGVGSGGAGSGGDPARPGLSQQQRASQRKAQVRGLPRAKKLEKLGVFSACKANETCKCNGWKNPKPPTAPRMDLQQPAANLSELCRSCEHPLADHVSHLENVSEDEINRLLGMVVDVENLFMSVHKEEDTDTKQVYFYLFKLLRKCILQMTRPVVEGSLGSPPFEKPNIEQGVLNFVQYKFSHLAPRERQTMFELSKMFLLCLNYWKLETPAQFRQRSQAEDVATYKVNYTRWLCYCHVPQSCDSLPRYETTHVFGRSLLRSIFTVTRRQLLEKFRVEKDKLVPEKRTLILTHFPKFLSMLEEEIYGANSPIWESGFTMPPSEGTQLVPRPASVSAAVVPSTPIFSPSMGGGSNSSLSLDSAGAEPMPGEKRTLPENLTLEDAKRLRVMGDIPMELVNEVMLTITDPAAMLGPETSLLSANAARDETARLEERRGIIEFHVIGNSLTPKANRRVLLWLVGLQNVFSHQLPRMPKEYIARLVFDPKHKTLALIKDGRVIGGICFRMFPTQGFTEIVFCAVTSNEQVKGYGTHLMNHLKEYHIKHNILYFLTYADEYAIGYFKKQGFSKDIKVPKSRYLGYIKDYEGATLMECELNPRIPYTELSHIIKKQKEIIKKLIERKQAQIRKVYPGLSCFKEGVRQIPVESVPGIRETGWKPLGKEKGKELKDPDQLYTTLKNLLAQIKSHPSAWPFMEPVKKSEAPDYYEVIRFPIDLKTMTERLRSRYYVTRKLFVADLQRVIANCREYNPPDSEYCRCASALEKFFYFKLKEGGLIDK
#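 ThioGlo1-coupled HAT assay: 20nM GCN5L2, 70uM acetyl-CoA, 75uM H3(1-25) peptide, pH 7.5. Fluorescence read at 340/540nm at start and after 20 min at room temperature.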
# USP1-UAF1 confirm = validation of human USP1/UAF1 inhibitors; Ub-Rhodamine cleavage, fluorescence kinetic read; Potency, µM (titrated, usually from 114 µM), for inactives: at the highest dose activity change, negative = inhibition, most hits filed as inhibitors; 50% of 50 active; shares compounds with VDR inhibitor
# VDR inh confirm = confirmation of human vitamin D receptor inhibitors. shares compounds with VDR inhibitor. VDR-coactivator inhibition assay, qHTS confirmation. Potency, µM, actives largely listed as inhibitors. 89% of 840 active. AID 602199; further: potency means the concentration at half of the fitted maximal effect
# VDR FP = confirmation of human VDR-coactivator binding inhibitors, fluorescein label. 48% of 840 active. AID 602200. shares compounds with VDR inhibitor. Potency, µM (titrated, usually from 57.1 µM), for the others: top-dose activity change, negative = inhibition, actives largely listed as inhibitors. VDR-coactivator binding, fluorescein fluorescence polarization; further: potency means the concentration at half of the fitted maximal effect
# VDR bla reporter = inhibits human VDR in beta-lactamase reporter cells | 23% of 840 active | shares compounds with VDR inhibitor | VDR beta-lactamase reporter cells, FRET ratio; cells co-treated with VDR agonist LG190178 | Potency, µM (doses to about 46.1 µM), without a hit: at the top dose activity change, negative = inhibition, hits mostly inhibitors | AID 602202; further: potency means the concentration at half of the fitted maximal effect; on the % scale 0 is the no-effect control and ±100 the full control effect
# VDR cytotox = cytotoxic in counter-screen for VDR inhibitors; shares compounds with VDR inhibitor; cytotoxicity counter-screen, cell viability, qHTS; Potency, µM (highest dose often 48.3 µM), for the others: at the top dose activity change, negative = cytotoxicity, usual class: cytotoxic; 18% of 840 active;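 further: potency means the concentration at half of the fitted maximal effect; plate controls were DMSO for no effect and high-concentration cycloheximide for full effect; nearly all actives have a fitted effect of over 75% in size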
# * hit, by the source's call; ? = inconclusive; nt = no result given. An excerpt weighted towards active compounds, which were near 3.1% of everything screened. Unless noted, the call rests on the fitted dose curve; in most records, active means well fitted curve in the direction sought with a large enough effect; inconclusive means small, poorly fitted or top-dose-only effect, or another doubt; inactive means no such curve, though single readings can be large; an effect the other way counts as inactive or inconclusive.
SMILES,PI4K2A block,GLS inh,PLK1 PBD block,VDR inhibitor,KAT2A inh,VDR inh confirm,VDR FP,VDR bla reporter,VDR cytotox,others
CN1CCC2(CC1)N=C(c1ccc(F)cc1)C(=S)N2C(=O)c1ccc(C(C)(C)C)cc1,-11,5%,24µM*,?,-2%,?,?,?,?,
Cc1cccc(OCC(=O)Nc2c(C(=O)N3CCN(c4ccccc4F)CC3)oc3ccccc23)c1,-1,-5%,nt,9%,-9%,nt,nt,nt,nt,
CCOc1ccc2[nH]cc(C(=O)NCc3ccc(F)cc3)c(=O)c2c1,0,-1%,-15%,7%,-13%,nt,nt,nt,nt,
COc1ccccc1NS(=O)(=O)c1cc(N)ccc1N1CCOCC1,-4,-6%,0%,79µM*,-16%,21*,20µM*,25%,32%,
CCOC(=O)CC[C@H]1CC[C@]2(CCCN(C(=O)c3cccnc3)C2)O1,0,nt,nt,nt,nt,nt,nt,nt,nt,
CCOC(=O)c1sc(NC(=O)C(C)C)c(C#N)c1C,-6,?,3µM*,28µM*,-2%,3.8*,?,-8%,-4%,
Cc1ccc(OCc2nnc(SCC(=O)c3ccc4ccccc4c3)n2-c2ccc(Cl)cc2)cc1,4,nt,nt,nt,nt,nt,nt,nt,nt,
CCOC(=O)c1c(-c2ccccc2)csc1NC(=O)c1cc(-c2cccc(OC)c2)on1,-7,-10%,nt,79µM*,-13%,22*,16µM*,-16%,-3%,
Oc1cc(O)c2c(c1)O[C@H](c1ccc(O)c(O)c1)[C@@H](O)C2,-1,76%,-7%,1%,-2%,nt,nt,nt,nt,
COC(=O)[C@]12C[C@H](CC(=O)N3CCCC3)C(=O)N(CCc3ccc(OC)c(OC)c3)C1=C[C@H](COCc1ccccc1)O[C@@H]2C,-4,nt,nt,nt,nt,nt,nt,nt,nt,
Cc1ccccc1N1C(=O)c2sc3nc4c(c(=O)n3c2C1=O)CCC4,3,3%,8.4µM*,?,-9%,20*,25µM*,?,0%,
C/C(=C\c1ccc(C(=O)O)cc1)c1ccc2c(c1)C(C)(C)CCC2(C)C,1,-8%,27µM*,-1%,-19%,nt,nt,nt,nt,USP1-UAF1 confirm=?
Nc1cccc2c1C(=O)N(C(=O)/C=C/c1ccc(F)cc1)C2=O,30,-6%,?,28µM*,-4%,9.5*,10µM*,-1%,30%,
Cc1[nH]n(-c2ncc(-c3ccccc3)s2)c(=O)c1C(c1ccc(Cl)cc1)C(C#N)C#N (centres undefined),36,-32%,3.8µM*,35µM*,-29%,6.7*,?,20%,-5%,
CCOC(=O)[C@]12CCCCC/C=C\1N(Cc1ccc(OC)cc1)C(=O)[C@H]2CC(=O)NCc1cccc(C(F)(F)F)c1,0,nt,nt,nt,nt,nt,nt,nt,nt,
O=S(=O)(/N=C(\Sc1ccccc1)c1ccccc1)c1ccc(Cl)cc1,-5,36%,2.4µM*,79µM*,4%,12*,?,27%,?,
CCOc1cc(C(c2c(C)[nH]n(-c3ccccc3)c2=O)c2c(C)[nH]n(-c3ccccc3)c2=O)ccc1O,1,3%,nt,?,-3%,nt,nt,nt,nt,
O=C(Oc1csc(=S)n1C(=O)c1ccccc1)c1ccccc1,2,31%,3µM*,?,0%,?,8.9µM*,-5%,14%,
O=C(Nc1cc(S(=O)(=O)N2CCOCC2)ccc1N1CCCC1)c1ccc(Cl)cc1,-1,17%,7.5µM*,?,?,13*,7.9µM*,-16%,?,
CCOC(=O)c1ccc(NC(=O)c2cn(-c3ccccc3)nc2-c2ccc(OC)c(OC)c2)cc1,-3,-10%,nt,10%,-2%,nt,nt,nt,nt,
COc1ccc(Br)cc1C1NC(c2ccc3c(c2)OCO3)=CC(c2cc(Cl)ccc2O)N1 (centres undefined),nt,nt,nt,50µM*,nt,?,?,?,-19%,
Ic1ccc(N2CCN(Cc3c[nH]c4ncccc34)CC2)cc1,-19,10%,-13%,?,?,nt,nt,nt,nt,USP1-UAF1 confirm=?
O=C(O)CN1C(=O)/C(=C\c2cc(Br)ccc2OCc2ccc(F)cc2)SC1=S,-6,10%,21µM*,71µM*,?,?,32µM*,24%,11%,
CCc1ccc(NC(=O)Cn2nc(C(F)(F)F)c3c2CCCC3)cc1,0,2%,nt,-14%,-2%,nt,nt,nt,nt,
O=C(c1ccc(Cl)c(S(=O)(=O)N2CCCCC2)c1)N1CCN(c2ccccc2)CC1,-2,8%,-4%,-4%,-10%,nt,nt,nt,nt,
SMILES,PI4K2A block,GLS inh,PLK1 PBD block,VDR inhibitor,KAT2A inh,VDR inh confirm,VDR FP,VDR bla reporter,VDR cytotox,others
Cc1cc(C(C2C(=O)CC(C)(C)CC2=O)C2C(=O)CC(C)(C)CC2=O)cc(C)c1OC(F)F,-14,4%,5.3µM*,10µM*,-4%,24*,?,30%,22%,
CCOC(=O)CSc1nc(N)c(C#N)c(-c2ccc(OCC)cc2)c1C#N,4,3%,-10%,18%,-4%,nt,nt,nt,nt,
O=S(=O)(c1ccc(CN2CCOCCOCCN(Cc3ccc(S(=O)(=O)C(F)(F)F)cc3)CCOCC2)cc1)C(F)(F)F,3,nt,nt,nt,nt,nt,nt,nt,nt,
CN(C)c1ccc(-n2cccc2/C=C/[N+](=O)[O-])cc1,17,58%,-26%,35µM*,-19%,13*,8.9µM*,?,?,
COc1cccc(C(C2C(=O)CC(C)(C)CC2=O)C2C(=O)CC(C)(C)CC2=O)c1,-1,18%,?,?,-2%,nt,nt,nt,nt,
COc1ccc(Cc2c(O)nc(SC)n(C(C)=O)c2=O)cc1,-2,7%,-14%,?,-10%,?,5.6µM*,7%,6%,
CCSC1=NC(C)(C)C=C(/C=C/c2ccc(Cl)cc2Cl)N1,9,-2%,?,?,?,14*,16µM*,23µM*,?,
CCOc1ccc(C(=O)CC(C(=O)O)N2CCN(Cc3ccccc3)CC2)cc1 (centres undefined),-13,5%,-23%,50µM*,-2%,24*,28µM*,27%,-25%,
COc1ccc(OC)c(C2C(C#N)=C(N)N(N(C)C)C3=C2C(=O)CCC3)c1 (centres undefined),3,0%,-5%,-20%,18%,nt,nt,nt,nt,
COc1cc(C2SC[C@H]3C(=O)N(c4ccccc4)C(=O)N23)cc(OC)c1OC (some centres undefined),-4,1%,nt,-6%,-3%,nt,nt,nt,nt,
Cc1cccc(/C=C/C(=O)c2cc(Br)ccc(=O)c2O)c1,-16,24%,21µM*,16µM*,?,3.8*,58%,?,?,
CC1(OC(=O)c2ccco2)C(=O)C=C2C=C(c3ccsc3)OC=C2C1=O (centres undefined),nt,nt,nt,-20%,nt,nt,nt,nt,nt,
